Only a sample is shown.
aSyn 5UTR act: Activators working through SNCA 5'UTR binding (MLPCN) | alpha-synuclein 5'UTR reporter, activators screen | activity score, % (tested at 7.5 µM), hits read low | 7.1% of 300,000 active; in the data active = activity score below about -60%
* hit, by the source's call.

SMILES	aSyn 5UTR act
COc1ccc2c(c1)sc(N)[n+]2Cc1cc(C)cc2cccnc12	114
CCOC(=O)Cc1csc(NC(=O)c2ccco2)n1	-162*
N/C(=N\OC(=O)c1ccc(Cl)cc1Cl)c1cccnc1	-70*
O=C(Nc1nnc(-c2ccccc2Cl)s1)c1ccccc1F	-173*
Cc1ccc(N/C=C(/C#N)c2ccsc2)cc1C	-172*
O=C(N/N=C1\CCc2ccccc21)c1ccncc1	-160*
CCn1nnc(NC(=O)c2cccc(-c3cc4ccccc4oc3=O)c2)n1	-105*
CCN(CC)CCNC(=O)c1nn(-c2ccc(C)cc2)c(=O)c2c1c1ccccc1n2C	-64*
Cc1ccc2oc(C(=O)N(C)Cc3ccon3)c(C)c2c1	-153*
O=C(NCc1cccs1)c1cc2c(s1)-c1ccccc1OC2	-90*
C=CCn1c(NCc2ccc(N(C)C)cc2)nc2ccccc21	-63*
CCc1ccc(OCC(=O)O/N=C(\N)c2ccncc2)c(Br)c1	-136*
COc1ccccc1C(=O)C1CCCN(C(=O)Nc2ccccc2F)C1 (stereo unspecified)	-64*
CC(=O)Nc1sc(N/N=C\c2ccccc2)nc1-c1cccs1	-114*
COC(=O)/C=C/c1cnc2ccccc2c1	-92*
CN(C(=O)c1ccc(-c2ccccc2)cc1)C1CCCCC1	-127*
COc1ccc2cc3cc(C(=O)NCCCN4CCc5ccccc5C4)sc3nc2c1	-198*
Cc1nnc(SC(=O)N2c3ccccc3Sc3ccccc32)s1	-66*
O=C(Nc1c(C(=O)Nc2ccc3c(c2)OCCO3)cnn1-c1ccccc1Cl)c1ccco1	-102*
O=[N+]([O-])c1ccc(N/N=C/c2cccc(O)c2)cc1	-171*
CCN(CC)S(=O)(=O)c1cccc(C(=O)N/N=C/c2cccc(O)c2O)c1	66
C/C(=N\Nc1nc(-c2ccccc2)cs1)c1cccs1	-280*
COc1cc(C(=O)N/N=C/c2ccsc2C)cc(OC)c1OC	92
O=C(Nc1ccccn1)c1ccc(S(=O)(=O)N2CCCCC2)cc1	-121*
COc1ccc(-c2nc3ccccc3n2OC(C)C(=O)O)cc1 (stereo unspecified)	-196*
SMILES	aSyn 5UTR act
O=C(NC(C(=O)c1ccccc1)N1CCCCC1)c1ccccc1 (stereo unspecified)	-87*
CN(C)c1ccc(-c2nnc(-c3cccs3)o2)cc1	82
O=[N+]([O-])c1ccc(-c2nc(-c3ccncc3)no2)cc1	-74*
Cc1ccc(C(=O)Nc2cccc(O)c2)cc1S(=O)(=O)N1CCCCCC1	-139*
CCOC(=O)c1ccc(Nc2nc(=O)c3cccnc3s2)cc1	-133*
CC(C)C[C@H](NC(=O)c1nc[nH]c1C(=O)N[C@@H](CC(C)C)C(=O)OC(C)(C)C)C(=O)OCc1ccccc1	61
N#C/C(=C\c1cccs1)C(=O)NCC1CCCO1 (stereo unspecified)	-66*
COc1cc(/C=C/c2nc3ccccc3s2)cc(OC)c1O	-69*
COc1ccc(NC(=O)n2ncc3c(C)cccc32)cc1OC	-165*
Cc1[nH]n(-c2ccccc2)c(=O)c1N=Nc1c(O)cc(S(=O)(=O)N(C)C)c2ccccc12	71
CN1Cc2cc(C(=O)c3cc(Cl)cc(CSc4ncccn4)c3O)cnc2NC1=O	79
Cc1nc2cc3ccccc3cc2c(=O)[nH]1	-112*
COc1ccc(S(=O)(=O)N2Cc3ccccc3CC2C(=O)Nc2nccs2)cc1OC (stereo unspecified)	-149*
CCN1C/C(=C/c2ccc(OC)c(O)c2)C(=O)/C(=C/c2ccc(OC)c(O)c2)C1	116
Cn1c(CNc2ccc(Br)cc2)nc2ccccc21	-172*
O=C1C(C=Nc2ccccc2)=C(O)c2ccccc21	-78*
CCNc1nc(N)c(C(=O)c2ccc(Cl)s2)s1	-188*
Cc1csc(NC(=O)c2cccs2)n1	-112*
O=C(NC1=NCCS1)Nc1ccccc1	-121*
CCn1c(COc2ccccc2C)nc2ccccc21	-131*
O=C(/C=C/Nc1cccc(O)c1)c1ccccc1	-180*
Cc1ccc(NC(=O)/C(C#N)=C/c2cccs2)c(C)c1	-169*
O=C(N/N=C/c1cccs1)c1n[nH]c2c1CCCC2	82
O=C(/C=C/Nc1ccccc1O)c1ccco1	-87*
CSc1cccc(NC(=S)Nc2cc(C)ccc2C)c1	-139*
SMILES	aSyn 5UTR act
N#CC1=C(SCC(=O)c2ccccc2)NC2=C(C(=O)CCC2)C1c1ccco1 (stereo unspecified)	-305*
O=[N+]([O-])c1cccc(-c2ccc(/C=N/Nc3nc(N4CCCCC4)nc(N4CCCCC4)n3)o2)c1	73
CCc1ccc(N=c2c([N+](=O)[O-])nn(-c3ccccc3)n2O)cc1	-88*
CS(=O)(=O)Nc1ccc(C(=O)Nc2ccc3ccccc3c2)cc1	-214*
O=C(N/N=C/C(Br)=C\c1ccccc1)c1ccc2nc[nH]c2c1	-90*
O=C(N/N=C/c1ccc(Cl)cc1)C1CC12CCC2 (stereo unspecified)	-110*
Brc1cccc(-c2n[nH]c(-c3ccccc3)n2)c1	-77*
COc1ccc(OCc2cc(C(=O)N(C)C(C)c3ccon3)no2)c(Cl)c1 (stereo unspecified)	-115*
Cc1ccc(C(=O)Nc2ccccc2OC(F)F)cc1	-62*
CC(=O)c1cccc(NC(=O)NCc2ccccn2)c1	-167*
Cc1ccc(C(C)C)c(OCc2nc(-c3nonc3N)no2)c1	-92*
CCOC(=O)c1sc2nc3n(c(=O)c2c1C)CCCCC3	-214*
C/C(=N\Nc1ncc(Cl)cc1Cl)c1ccc2c(c1)OCO2	-79*
CNC(=O)C(=O)Nc1nc(C23CC4CC(CC(C4)C2)C3)cs1	-129*
COc1ccc(OCC(=O)Nc2ccc(OC)c(S(=O)(=O)N3CCCCC3)c2)cc1	-96*
Cc1cccc(NC(=O)/C(C#N)=C/c2ccccc2O)n1	-140*
CN(C(=O)C1CCOC1)c1nnc(-c2ccccn2)s1 (stereo unspecified)	-67*
O=C(Nc1nc2ccccc2s1)C1CCN(S(=O)(=O)c2cc([N+](=O)[O-])ccc2Cl)CC1	-81*
O=[N+]([O-])c1ccc(N/N=C2\CC3CC=CC23)cc1 (stereo unspecified)	-100*
CC(C)Oc1ccccc1C1CC(=O)Nc2cc3c(cc21)OCCO3 (stereo unspecified)	73
Cc1cc(C(=O)N/N=C/c2ccc(C)s2)n[nH]1	-97*
CCS(=O)(=O)c1ccc(O)c(NC(=O)/C=C/c2ccccc2)c1	-110*
O=C(Nc1ccc(Cl)cc1C(F)(F)F)c1ccc(Cl)cc1	-104*
Cc1ccc(NC(=O)Nc2ccc(Cl)c(Cl)c2)nc1	-90*
O=C(NC1=NCCS1)C12CC3CC(C1)CC(C(=O)NC1=NCCS1)(C3)C2	-71*
SMILES	aSyn 5UTR act
COc1cc(C(=S)N2CCCC2)ccc1OCc1ccc(C)cc1	-116*
O=C(Nc1ccccc1O)c1cc2cc(Br)ccc2oc1=O	-124*
Cc1ccc(C)c(NC(=O)c2cc(-c3cc(C)ccc3O)n[nH]2)c1	-211*
Cc1ccc2c(C)c(C(=O)Nc3cccnc3)oc2c1	-201*
N/C(=N\c1nc2ccccc2o1)NC(=O)c1ccccc1F	-198*
CCOc1ccc(NC(=S)NC(=O)c2c(Br)cnn2C)c([N+](=O)[O-])c1	-115*
CCOC(=O)C1=C(CSc2nc(-c3ccccc3)ccc2C#N)OC(N)=C(C#N)C1c1cccnc1 (stereo unspecified)	-84*
Clc1nc2sccn2c1/C=N/n1cnc2ccccc21	-148*
CCn1cc(Br)c(C(=O)Nc2ccccc2C(=O)OC)n1	-88*
Cc1cccc(C(=O)Nc2ccccc2C(=O)OCC(=O)Nc2ccc(C#N)cc2)c1	-100*

Screening data deposited in PubChem BioAssay by Broad Institute.
